Measured values from paper PMC4336329 (PLoS ONE, 2015).
Among all 310,000 compounds or so, about 14,000 (4.5%) showed an effect of 50% or more. The effect is printed as a negative number. The sample holds strong results, similar compounds and a random draw of the others, so the mix is not that of the screen.

biological target: human ether-à-go-go-related gene (hERG) potassium channel (human, UniProt Q12809); test: primary screen, population patch clamp on CHO cells stably expressing hERG; higher = less effect of the substance
Sequence (Q12809 whole entry, looked up): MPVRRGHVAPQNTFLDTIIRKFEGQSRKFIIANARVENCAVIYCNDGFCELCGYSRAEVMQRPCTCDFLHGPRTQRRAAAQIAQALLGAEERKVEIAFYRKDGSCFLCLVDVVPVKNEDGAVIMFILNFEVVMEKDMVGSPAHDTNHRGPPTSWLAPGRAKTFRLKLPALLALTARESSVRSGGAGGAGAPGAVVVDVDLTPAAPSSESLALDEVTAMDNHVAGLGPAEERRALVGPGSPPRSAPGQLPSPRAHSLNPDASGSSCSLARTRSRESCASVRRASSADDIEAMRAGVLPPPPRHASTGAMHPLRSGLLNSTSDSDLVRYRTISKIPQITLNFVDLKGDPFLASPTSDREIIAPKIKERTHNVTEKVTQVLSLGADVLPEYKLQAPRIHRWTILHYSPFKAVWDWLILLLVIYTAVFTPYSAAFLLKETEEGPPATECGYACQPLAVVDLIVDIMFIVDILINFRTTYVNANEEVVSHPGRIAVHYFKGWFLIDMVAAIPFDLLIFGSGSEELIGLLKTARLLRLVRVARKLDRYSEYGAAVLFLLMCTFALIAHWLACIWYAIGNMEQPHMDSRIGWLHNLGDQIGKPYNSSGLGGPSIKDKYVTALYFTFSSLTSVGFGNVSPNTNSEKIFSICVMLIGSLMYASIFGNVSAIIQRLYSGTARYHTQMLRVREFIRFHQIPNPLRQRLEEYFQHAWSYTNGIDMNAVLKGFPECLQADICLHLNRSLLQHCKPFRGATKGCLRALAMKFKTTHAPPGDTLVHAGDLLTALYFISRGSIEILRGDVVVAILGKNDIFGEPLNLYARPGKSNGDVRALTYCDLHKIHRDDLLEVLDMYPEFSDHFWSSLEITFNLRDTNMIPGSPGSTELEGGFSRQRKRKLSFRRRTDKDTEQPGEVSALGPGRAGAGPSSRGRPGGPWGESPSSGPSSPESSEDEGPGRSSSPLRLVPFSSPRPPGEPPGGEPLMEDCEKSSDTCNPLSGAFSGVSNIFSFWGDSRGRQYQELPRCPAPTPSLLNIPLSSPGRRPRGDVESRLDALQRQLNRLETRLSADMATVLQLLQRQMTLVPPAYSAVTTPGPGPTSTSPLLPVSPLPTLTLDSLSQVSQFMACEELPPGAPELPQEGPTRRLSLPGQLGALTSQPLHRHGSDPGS
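Further: peak tail current of the secondary pulse compared with the same well before compound.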

Row | SMILES | hERG current change (%, negative = inhibition) at 10uM
1 | COc1cc(/C=N/NC(=O)c2ccoc2C)ccc1OCCN1CCCCC1 | -31.6%
2 | COC(=O)c1cn(Cc2cccnc2)c(=O)c2ccccc12 | 3.15%
3 | COc1ccc(CCN2CNc3c(c(=O)n(C)c(=O)n3C)C2)cc1 | -17.5%
4 | Cc1cccc(OCC(=O)N2CCC3(CC2)CC(=O)c2ccccc2O3)c1 | -54.7%
5 | O=C(NC(=S)NCC1CCCO1)c1ccccc1Br (stereo not drawn) | 4.66%
6 | O=C(Nc1ccccc1Cl)c1cc(S(=O)(=O)N2CCOCC2)cs1 | -9.07%
7 | CCN(CC)S(=O)(=O)c1ccc(Cl)c(C(=O)Nc2cccnc2)c1 | -55.8%
8 | CCOC(=O)N1CCN(C(=O)COc2cccc3c2CCN(Cc2ccc(F)cc2)C3=O)CC1 | -61%
9 | Cc1c(CNCCC2=CCCCC2)c(C(=O)O)c(C)n1Cc1ccccc1 | -13.3%
10 | COn1c(=O)c(=O)n(OC)c2ccccc21 | -3.45%
11 | O=C(Nc1ccc2c(c1)OCCO2)c1cnn(-c2ccccc2)n1 | -6.02%
12 | Cc1nc2c(c(C)nn2-c2ccccc2)c(C)c1CCC(=O)Nc1ccc(CN2CCCC2)cc1 | -61%
13 | CCN(CC)CCn1c2ccc(F)cc2c2nc(C)sc21.Cl | -54.3%
14 | O=C(c1ccccn1)N(Cc1ccco1)C1(C(=O)NC2CCCCC2)CCCCC1 | 10.9%
15 | CC(CN1CCC(n2nccc2NC(=O)CCCc2ccccc2)CC1)c1ccccc1 (stereo not drawn) | -51.9%
16 | COC(=O)c1ccc(NC(=O)CN2CCN(CC#N)CC2)cc1.O=C(O)C(=O)O | 3.24%
17 | COc1cc(/C=N/NC(=O)c2cc3ccccc3cc2O)ccc1OCCN1CCCCC1 | -65.9%
18 | Cc1ccc(C(=O)CCC(=O)N2CCC(C(N)=O)CC2)cc1 | 32%
19 | Cc1ccc2c(c1)nnn2C1CCN(CC(=O)NCCc2nc3ccccc3[nH]2)CC1 | -27.9%
20 | O=C(O)c1ccc(NC(=O)C(c2ccccc2)c2ccccc2)cc1 | 14.3%

Row | SMILES | hERG current change (%, negative = inhibition) at 10uM
21 | CCS(=O)(=O)N1CCN(Cc2ccc([N+](=O)[O-])cc2)CC1.O=C(O)C(=O)O | -44.4%
22 | O=C(COC(=O)c1cccc2ccccc12)Nc1cccnc1Cl | 0.703%
23 | CCOC(=O)c1nn(-c2cccc(C)c2)c2nnc(Cc3ccc(C)cc3)c(=O)n12 | -16.1%
24 | COc1ccc(S(=O)(=O)N2CCN(C(=S)Nc3ccc(S(N)(=O)=O)cc3)CC2)cc1 | 15.7%
25 | Nc1c(C=C2C=CC(=O)C=C2)c(=O)nc2sc(CC(=O)N3CCCCC3)nn12 | 15.6%
26 | O=C(c1ccccc1Cl)N1CCN(Cc2ccc3c(c2)OCO3)CC1 | -21.1%
27 | O=C(Cc1n[nH]c(=O)c2ccccc12)Nc1cccc(S(=O)(=O)N2CCCC2)c1 | -5.36%
28 | O=C(O)c1cccc(N2C(=O)Nc3ccccc3N2O)c1 | 10.2%
29 | COc1ccc(OCc2nnc(SCC(=O)N3CCCc4ccccc43)n2-c2ccc(C)cc2)cc1 | -3.12%
30 | CN(Cc1cccnc1)Cc1c(C(=O)N2CCc3ccccc3C2)nc2ccc(Cl)cn12 | -20.1%
31 | CC(C)Nc1cc(C(C)(C)C)nc2c(-c3ccccc3)cnn12 | 8.72%
32 | CC(=O)c1cccc(NC(=O)CSc2ccc(-c3ccccn3)nn2)c1 | -13.6%
33 | O=C(c1cccnc1)N1N=C(C2CCCCC2)CC1(O)C(F)(F)F (stereo not drawn) | -0.742%
34 | CCCn1cc([C@@H]2C[C@H]3CN(Cc4cccc(Cl)c4)C(=O)[C@]34CCCN24)c(C)n1 | -67.3%
35 | O=[N+]([O-])c1ccc(S(=O)(=O)Nc2ccc(-c3ccc(N4CCCC4)nn3)cc2)cc1 | -8.67%
36 | CCOC(=O)c1cc(NC(=O)COc2ccc([N+](=O)[O-])cc2)cc(C(=O)OCC)c1 | -12.9%
37 | CC(C)C(=O)Nc1ccc([N+](=O)[O-])cc1Br | -5.22%
38 | O=C(Cn1nc(-c2ccccc2F)ccc1=O)NCc1ccc2c(c1)OCO2 | -36.9%
39 | COc1ccc(C2CC(=O)C(C=NCCN3CCN(C(C)=O)CC3)=C(O)C2)cc1 (stereo not drawn) | -1.68%
40 | COC(=O)C1=C(c2ccc(F)cc2OCc2ccccc2)C[C@@H]2CC[C@H]1N2C(=O)NCc1cccc(OC)c1 | 2.72%

Row | SMILES | hERG current change (%, negative = inhibition) at 10uM
41 | Cc1nn(CC(=O)NCc2ccccn2)c(C)c1[N+](=O)[O-] | -10.9%
42 | OCCN=C1CCCc2c1[nH]c1ccc(Br)cc21 | 6.45%
43 | Cc1cc(C)c(OCC(=O)OCC(=O)N2CCN(C(=O)c3ccco3)CC2)c(C)c1 | -30.4%
44 | Cc1nc2ccccc2c(=O)n1-c1cc(F)ccc1F | 8.31%
45 | COc1cccc(NC(=S)N(CCCN2CCCC(C)C2)Cc2cccs2)c1 (stereo not drawn) | -67.4%
46 | O=C(NCc1ccc(Cl)cc1)c1ccc2c(=O)n(CC3CCCO3)c(=S)[nH]c2c1 (stereo not drawn) | 7.01%
47 | Nc1cc(N)nc(SCC(=O)N2CCN(C(=O)c3ccco3)CC2)n1 | 0.783%
48 | CCc1cc(C(=O)N2CCN(c3ccccc3OC)CC2)sc1C | -15%
49 | CC1=C/C(=N\OS(=O)(=O)c2ccccc2)C(C)=CC1=O | -9.37%
50 | COc1ccc(CCNCCC(=O)Nc2c(C)cc(C)cc2C)cc1OC.Cl | -13.8%
51 | O=C(c1ccccc1)c1ccc(OCC(O)CN2CCN(S(=O)(=O)N3CCCCC3)CC2)cc1 (stereo not drawn) | -73.5%
52 | CCOC(=O)c1ccc(NC(=O)COc2ccccc2CNCCc2ccccc2)cc1.Cl | -79.3%
53 | Cc1ccc(C(C#N)c2ccc3c(C(F)(F)F)cc(C(F)(F)F)nc3n2)cc1 (stereo not drawn) | 11.1%
54 | CC1(c2ccc3c(c2)OCCCO3)NC(=O)N(CC(=O)NCCc2ccccc2)C1=O (stereo not drawn) | -7.38%
55 | O=C(O)c1cccc(CN2C(=O)CSC2=O)c1 | 19.4%
56 | Cc1cc(S(=O)(=O)NCC(C)C)ccc1OCC(=O)N1CCN(Cc2ccccc2)CC1 | -35.2%
57 | CNCC[C@H](Oc1cccc2ccccc12)c1cccs1.Cl | -36%
58 | CCN(CC)C(=O)c1sc(NC(=O)Cc2cccs2)c(C#N)c1C | -6.24%
59 | O=C(NCCN1CCCCC1)Nc1ccc(Br)cc1 | -52.4%
60 | OCCN(CC#CC(O)(c1ccccc1)c1ccccc1)CCO | 5.56%
